Bioassay records as filed in PubChem BioAssay.
Sampled rows, rich in hits. Any-hit rate of the full collection: about 9.3%.
M1 agonist: M1 muscarinic receptor agonism; CHO-M1 cells, Fluo-4 calcium fluorescence, agonist mode; stronger effect = higher value; B-score at 10 µM; 3% of 64,000 active; AID 626;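 active = fluorescence rise, raw or as B-score row- and column-corrected plate score, outside the 99.7% band of its plate's samples, either direction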
NADH enzymes: blocks coupling enzymes of NAD/NADH assays; coupled PK/LDH NADH assays, four targets; IC50, µM (doses to about 10 µM); 0.02% of 65,000 active; AID 774;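 active = single-dose screening hits from any of four coupled enzyme assays that gave an IC50 when retested across doses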;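 also: the DPM-DC format reads NADH fluorescence rather than 340 nm absorbance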
Autofluor 339: intrinsic fluorescence of library compounds, ex339/em460 – biochemical, MLSMR library, data from DPM-DC assay, artefact control, profiling panel; compound autofluorescence, ex339/em460 nm, NADH buffer; stronger effect = higher value; 1 = no-compound wells, NADH background; fluorescence fold increase at 10 µM; 5.5% of 65,000 active;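 active = at 10 µM, mean starting fluorescence two-fold or more over control wells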;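 also: signal is the first read of a kinetic run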
mHtt clearance: mutant huntingtin protein clearance; 0.42% of 47,000 active; inhibition, % at 1.5 µM; HeLa Exon1htt(103Q)mCFP, aggregate imaging; zero = plate's median compound well;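 active = inhibition of aggregate fluorescence above about 70%, also judged a hit by eye on the cell image, limit read from the data, passing the limit was not always enough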;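 also: cells exposed to compound for three days before fixation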
M1 antagonist: antagonists of rat M1 muscarinic receptor; P08482; CHO-M1 cells, Fluo-4 calcium, ACh EC80 antagonist mode; stronger effect = lower value; B-score at 10 µM; 3.4% of 64,000 active;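 active = calcium fluorescence response, raw or row-and-column corrected B-score, differing from the plate sample mean either way at a set confidence level, mostly lower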
Target sequence (P08482 whole entry, looked up): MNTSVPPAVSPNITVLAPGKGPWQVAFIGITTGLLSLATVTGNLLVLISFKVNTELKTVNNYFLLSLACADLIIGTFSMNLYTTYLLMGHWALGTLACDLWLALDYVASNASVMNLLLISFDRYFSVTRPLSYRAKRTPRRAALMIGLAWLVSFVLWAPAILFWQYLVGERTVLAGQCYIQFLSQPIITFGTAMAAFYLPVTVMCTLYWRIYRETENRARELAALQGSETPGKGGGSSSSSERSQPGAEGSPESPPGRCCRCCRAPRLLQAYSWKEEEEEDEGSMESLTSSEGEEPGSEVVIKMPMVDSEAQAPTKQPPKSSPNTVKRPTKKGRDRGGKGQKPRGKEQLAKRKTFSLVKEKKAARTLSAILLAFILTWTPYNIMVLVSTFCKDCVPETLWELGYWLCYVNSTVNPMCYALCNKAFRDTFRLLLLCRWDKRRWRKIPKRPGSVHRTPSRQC
A340 absorber: compound absorbs light at 340 nm. compound absorbance at 340 nm, fold over control. fold change at 10 µM. 65,000 tested, under 10 active. AID 708;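 active = at 10 µM dose, initial 340 nm absorbance at least 2 fold that of control wells; inactive = change under 2 fold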;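 also: initial absorbance extrapolated from kinetic A340 decline of NADH oxidation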
Of the large screens only hits and unclear results are named; the others gave an inactive call.

COc1cccc(-c2cn3nc4c(nc3n2)CCCC4)c1	Autofluor 339 2.6
Cc1cccc(-c2c3c(=O)n(C)c(=O)n(C)c3cn2C(C)(C)C)c1	none (no result: mHtt clearance)
COc1ccc(-c2nc(C#N)c(NCC3CCCO3)o2)cc1 (configuration not stated)	Autofluor 339 2.3
Cc1ccc(N2CCCCn3c2nc2c3c(=O)n(CC(=O)O)c(=O)n2C)cc1	none
Cn1c(=O)c2c(nc(SCC(=O)N3CCCc4ccccc43)n2C)n(C)c1=O	none
COC(=O)c1ccc(=O)n(Cc2ccc3c(c2)OCO3)c1	none
CC1CCN(c2ccc(C(=O)NCc3cccs3)cn2)CC1	none (no result: mHtt clearance)
O=C(NC1CCCCCCC1)c1ccco1	none (no result: M1 agonist, M1 antagonist)
Cc1ccc(N2CN=c3s/c(=C\c4ccccn4)c(=O)n3C2)cc1	none
c1ccc(COc2ccc(Nc3ncnc4nc[nH]c34)cc2)cc1	none
Cc1csc(NC(=O)CSCC(=O)Nc2ccccc2)n1	none
COc1ccc(OC)c(-c2cc(C(=O)Nc3cc(C)on3)no2)c1	Autofluor 339 2.8
Cc1cc(O)c(-c2cc(C(=O)NCc3ccc4c(c3)OCO4)[nH]n2)cc1C	none (no result: mHtt clearance)
Cc1cc(C)c(C#N)c(N2CCSCC2)n1	Autofluor 339 2.7
CCC(=O)c1cc2c(C)cc(=O)oc2c(C)c1O	none (no result: mHtt clearance)
O=S(=O)(Cc1ccccc1)N1CCC(c2nc(-c3cccs3)no2)CC1	Autofluor 339 3.1
O=C(CNC(=O)c1ccco1)OCc1ccc(C(=O)Oc2ccccc2)cc1	none (no result: mHtt clearance)
CCc1cc2c(=O)c(-c3nc4ccccc4n3C)c(C)oc2c(CN2CCN(C)CC2)c1O	Autofluor 339 3.5 (no result: mHtt clearance)
Cc1cccc(Nc2ncnc3nc[nH]c23)c1	none (no result: mHtt clearance)
CCC(=O)Nc1c(-c2ccc(OC)cc2)c(=O)c2ccccc2n1C	Autofluor 339 3.8 (no result: mHtt clearance)
COc1ccc2c(c1)cc1n2CCN2CCCN=C12	Autofluor 339 2.1 (no result: mHtt clearance)
CCOC(=O)c1sc(N)c(C#N)c1CSc1nnc(C2CCCCC2)n1N	none
Cc1ccc(-c2nnc(-c3ccc(NC(=O)c4ccco4)cc3)o2)cc1	Autofluor 339 3
CCN(CC)CC(=O)Nc1ccc(-c2nc3cc(NC(=O)CN(CC)CC)ccc3o2)cc1	Autofluor 339 3 (no result: mHtt clearance)
Cc1cc(NC(=O)c2ccc3c(c2)OCO3)ccc1NC(=O)c1ccco1	none (no result: M1 agonist, NADH enzymes, Autofluor 339, M1 antagonist, A340 absorber)
O=S(=O)(Nc1nc2ccccc2nc1NCCN1CCOCC1)c1cccc(Cl)c1	none
COc1ccc(OC(C)C(=O)N2CCN(c3ccccn3)CC2)cc1 (configuration not stated)	none (no result: mHtt clearance)
O=S(=O)(Cc1ccccc1)N1CCc2ccccc21	M1 agonist 8.3 (no result: mHtt clearance)
Cc1nc2ccc(S(=O)(=O)NCC(=O)N3CCCC(C)C3)cc2s1 (configuration not stated)	none
CCn1c2c(c3cc(C(=O)O)ccc31)CCCC2=O	Autofluor 339 2.6 (no result: mHtt clearance)
CCOc1ccccc1-c1nc2c([nH]1)c(=O)n(C)c(=O)n2C	Autofluor 339 2.93
CCN=C1Cn2c(nc3scc(-c4ccccc4)c3c2=O)CN1CC	Autofluor 339 2.4
COC(=O)c1c(C(=O)OC)n(CCCN)c2ccc(C)cc12	Autofluor 339 2.4
CCOC(=O)N1CCC(NC(=O)CCC(=O)N2CCOc3ccc(C)cc32)CC1	M1 antagonist 3.3
CCOC(=O)Cc1nnc2c(Nc3ccc(Cl)cc3)nc3nonc3n12	none
C=CCn1c(NC(=O)c2ccc(Br)o2)c(S(=O)(=O)c2ccccc2)c2nc3ccccc3nc21	none (no result: M1 agonist, NADH enzymes, Autofluor 339, M1 antagonist, A340 absorber)
CCOc1cccc2cc(-c3cn4cc(C)ccc4n3)c(=O)oc12	Autofluor 339 5 (no result: mHtt clearance)
COc1ccc(-c2nc(C#N)c(NCCN(C)C)o2)cc1	Autofluor 339 2.1 (no result: mHtt clearance)
Cc1cc(-c2cc(-c3ccc(Cl)cc3)nc(N)c2C#N)co1	Autofluor 339 2.3
CC(C)Cc1nc2oc3c(NCc4cccnc4)ncnc3c2c2c1CCC2	Autofluor 339 2.6
COC(=O)c1cc(-c2cccc(OC)c2)n[nH]1	none (no result: mHtt clearance)
COCC(=O)Nc1nnc(-c2cccs2)s1	none (no result: mHtt clearance)
COc1ccc(OC)c(NC(=O)c2c(NC(=O)CNCc3ccco3)sc3c2CCC3)c1	Autofluor 339 2.29 (no result: mHtt clearance)
CCCCNC(=O)CSc1cc(=O)n(C)c2ccccc12	none (no result: M1 agonist, mHtt clearance, M1 antagonist)
Cc1cccc(-n2c(=O)[nH]c3c(C(N)=O)nc(-c4ccccc4Cl)nc32)c1	Autofluor 339 2.1 (no result: mHtt clearance)
CCOc1cccc(C(=O)Nc2cccc(-c3nnc(-c4ccc(C)cc4)o3)c2)c1	Autofluor 339 3.6
O=C(CCCSc1nc2ccccc2[nH]1)NC1=NCCS1	M1 antagonist 1.7 (no result: mHtt clearance)
COCCCn1cnc2c(c1=O)c1nc3ccccc3nc1n2-c1ccc(C)cc1	none (no result: mHtt clearance)
COc1cc2c(cc1OC)C(c1cc3cc4c(cc3[nH]c1=O)OCO4)N(C(=O)C(C)C)CC2 (configuration not stated)	mHtt clearance 84.4 (no result: M1 agonist, NADH enzymes, Autofluor 339, M1 antagonist, A340 absorber)
CCOC(=O)N1CCN(C(=O)CCC(=O)N2CCOc3ccc(C)cc32)CC1	none
COCCN1CCN(c2c(C)c(C)nc3cc(-c4cccc(OC)c4)nn23)CC1	none (no result: mHtt clearance)
Cc1ccc(-c2cc(-c3ccc(Cl)cc3)c(C#N)c(N)n2)o1	Autofluor 339 3.8 (no result: mHtt clearance)
Cc1cc2oc(=O)cc(C)c2cc1NC(=O)CCC(=O)O	Autofluor 339 2.5 (no result: mHtt clearance)
C#CC(C)(CC)NC(=O)Cn1nnc(-c2ccc(S(C)(=O)=O)cc2)n1 (configuration not stated)	none
CCCCn1c(-c2ccccc2)nc2c(=O)n(C)c(=O)[nH]c21	Autofluor 339 3.7
Clc1ccc2oc(-c3cccnc3)nc2c1	none (no result: M1 agonist, NADH enzymes, Autofluor 339, M1 antagonist, A340 absorber)
COC(=O)CSc1nc2cc(OC)ccc2cc1C#N	Autofluor 339 2.3 (no result: mHtt clearance)
CC(=O)Nn1cnc2c(c1=O)C1(CCCC1)Cc1ccccc1-2	none (no result: mHtt clearance)
O=C(Nc1ccc2c(c1)OCO2)c1ccc(Br)c(S(=O)(=O)N2CCCC2)c1	none (no result: mHtt clearance)
COc1ccc(/C(O)=C2/C(=O)C(=O)N(CCCN(C)C)C2c2cccc(Cl)c2)cc1OC (configuration not stated)	none (no result: mHtt clearance)
O=C(Cc1cccs1)Nc1cccnc1	none
COc1ccc(OC)c(-n2c(C)nc3cc(C(=O)O)ccc32)c1	mHtt clearance 74
COc1ccc(N=c2oc3cc(O)ccc3cc2C(=O)NCC2CCCO2)c(OC)c1 (configuration not stated)	Autofluor 339 3.8 (no result: mHtt clearance)
CC1(C)Cc2nc3sc4c(=O)[nH]cnc4c3cc2CS1	Autofluor 339 2.8
COc1ccc2cc(C#N)c(NC(C)C)nc2c1	Autofluor 339 2.6
